About 840 (25%) of roughly 3,400 compounds were called active. About 11% were inconclusive and are not listed.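 How the source made its calls: active means fitted half-maximal concentration of signal decrease at or below twice the sample's top tested concentration; inconclusive means flat curve between -70 and -30 percent, or poor fit; inactive means flat within 30 percent, signal rise, or potency above limit.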 A selection follows. Measured potencies and affinities stand elsewhere.

In PubChem BioAssay AID1259418 (Broad Institute, 2018) one finds max activity data, which are given here for 47 compounds.

This assay is described as follows: inhibitors of Toxoplasma growth in IFN-γ-primed HeLa – cell-based, ME49Luc, luciferase, 72 h, dose response (AID 1259418). As to conditions: T. gondii ME49Luc in IFN-y HeLa, active compounds read low, -100% = high-dose IFN-γ control wells; at 19.5 µM unless noted.
Consider `COc1ccc(-c2nc(Nc3cc(Cl)c(OC)cc3OC)c3ccccc3n2)cc1`, for which the max activity was 18.3% (inactive).

For `COc1ccc(-c2nc(Nc3ccc(OC)c(Cl)c3)c3ccccc3n2)cc1`, the max activity was 16.4% [at 2.6 µM] (inactive). With `Cc1ccc(S(=O)(=O)N2CCC3(CC2)OC(C(=O)N(C)C)Cn2ccnc23)cc1` (configuration not stated), the max activity was 40.3% (inactive). In the case of `O=C(Nc1ccccc1F)N1C[C@@H]2N[C@H](C1)C2c1ccc(/C=C/c2ccccc2)cc1` (some centres not stated), the max activity was 85.7% [at 1.2 µM] (inactive). Under `N#Cc1ccc(-c2ccc([C@@H]3[C@H]4CNC[C@@H]3N4Cc3ccc4c(c3)OCO4)cc2)cc1` stands 28.6% [at 10 µM] (inactive); under `O=C(C1CC1)N1C[C@@H]2N[C@H](C1)C2c1ccc(/C=C/c2ccccc2)cc1` (some centres not stated), 92.7% [at 0.08 µM] (inactive); under `N#Cc1cccc(-c2ccc(C3[C@@H]4CN(C(=O)c5ccc6c(c5)OCO6)C[C@H]3N4)cc2)c1` (some centres not stated), 17.9% (inactive). The result for `O=C(Nc1ccc2c(c1)OCO2)N1C[C@@H]2N[C@H](C1)C2c1ccc(C=Cc2ccccc2)cc1` (some centres not stated) reads 116% [at 1.2 µM] (inactive); that for `O=C(CN1CCOCC1)N1C[C@@H]2N[C@H](C1)C2c1ccc(/C=C/c2ccccc2)cc1` (some centres not stated), 41.5% [at 10 µM] (inactive). `COc1ccccc1NC(=O)N1C[C@@H]2N[C@H](C1)C2c1ccc(/C=C/c2ccccc2)cc1` (some centres not stated): the max activity was -98% (inactive). For `Cc1cccc(N2CCN(C(=O)c3ccc(-c4csc(C5CC5)n4)cc3)CC2C)c1` (configuration not stated), the max activity is 40.1% (inactive). In the case of `CCN1C(=O)CCc2cc(NC(=O)c3ccc(Br)o3)ccc21`, the max activity was 15.9% [at 10 µM] (inactive). `Cc1ccc(-c2coc(-c3ccc(NC(=O)Nc4ccccc4Br)cc3)n2)cc1`: the max activity is -10.7% [at 10 µM] (inactive). With `CCc1ccccc1NC(=O)CN1CCC2(CC1)N=C(c1cccc(Cl)c1)C(=O)N2`, the max activity is 9.92% (inactive). On to `Cn1c(=O)c(C(=O)NCc2ccccc2Cl)cc2cccnc21`, for which the max activity is 196% (inactive). In the case of `Cc1ccccc1N(Cc1nc(-c2cccc(Cl)c2)oc1C)S(=O)(=O)c1cccs1`, the max activity is -9.43% [at 5 µM] (inactive). With `CCOc1ccc(-c2nc(CN(c3ccccc3OCC)S(=O)(=O)c3cccs3)c(C)o2)cc1`, the max activity was 6.64% (inactive). As for `CCOc1ccc(-c2nc(CN(c3ccccc3C)S(=O)(=O)c3cccs3)c(C)o2)cc1OC`, the max activity is -13.1% [at 0.16 µM] (inactive).

Take `Cc1ccccc1N(Cc1nc(-c2ccc(OC(C)C)cc2)oc1C)S(=O)(=O)c1cccs1`: the max activity was 4.55% (inactive). Under `CCOC(=O)CSC1=Nc2ccccc2C2=NC(CC(=O)NCc3ccco3)C(=O)N12` (configuration not stated) stands 21.4% [at 1.35 µM] (inactive); under `COc1ccc(C(=O)Nc2ccc(-c3nc(-c4cc(C)ccc4C)co3)cc2)cc1`, 9.17% (inactive). As for `COc1ccccc1C(=O)N1CCC2(CC1)Nc1ccc(C)c(C)c1-n1cccc12`, the max activity is -7.27% [at 1.35 µM] (inactive). Take `CN1CCC(N2CCN(c3ncccc3-c3nnc(-c4ccc(Cl)cc4)o3)CC2)CC1`: the max activity is 4.69% (inactive). The result for `Cc1ccc(NC(=O)Nc2ccc(-c3nc(-c4ccccc4)co3)cc2)cc1Cl` reads 9.34% (inactive); that for `CCOc1ccc(NC(=O)COc2nc(C)nc3ccccc23)cc1`, 30.4% [at 10 µM] (inactive); that for `Cc1ccc2c(c1C)-n1cccc1C1(CCN(C(=O)COc3ccc(F)cc3)CC1)N2`, -9.55% [at 0.16 µM] (inactive). As for `Cc1ccc(-c2coc(-c3ccc(NC(=O)CC4CCCCC4)cc3)n2)cc1`, the max activity is -15.2% (inactive). In the case of `CCOc1ccccc1N(Cc1nc(-c2cccc(Cl)c2)oc1C)S(=O)(=O)c1cccs1`, the max activity was 6.9% (inactive). Consider `COc1ccccc1N(Cc1nc(-c2ccc(OC(C)C)cc2)oc1C)S(=O)(=O)c1cccs1`, for which the max activity was -8.76% [at 0.35 µM] (inactive).

Consider `CCOc1ccccc1N(Cc1nc(-c2cccc(C)c2)oc1C)S(=O)(=O)c1cccs1`, for which the max activity is 10.6% (inactive).

For the compound `COc1ccccc1N(Cc1nc(-c2ccccc2)oc1C)S(=O)(=O)c1cccs1`, the max activity is -5.51% [at 0.68 µM] (inactive). Under `O=C(O)CN1C[C@H]2c3ccccc3C(OCC3CC3)[C@@H]2C1` (some centres not stated) stands 42.3% (inactive); under `CCc1ccc2c(c1)cc(S(=O)(=O)c1ccccc1)c(=O)n2CC(=O)NC1CCCC1`, 14.3% [at 0.16 µM] (inactive). Regarding `COc1ccc(-c2nc(Nc3ccc(C)c(F)c3)c3ccccc3n2)cc1`, the max activity is 17.7% [at 2.6 µM] (inactive). The result for `O=C(Cn1cccc1-c1nc(-c2ccccc2)cs1)N1CCC2(CC1)OCCO2` reads -15.4% [at 2.6 µM] (inactive); that for `COc1ccccc1N(Cc1nc(-c2ccccc2)oc1C)S(=O)(=O)c1ccccc1C`, 9.45% [at 5 µM] (inactive). `Cc1csc([C@H]2C[C@H]3CCN(C(=O)c4cnccn4)C[C@@H]3O2)n1`: the max activity is 48.1% (inactive). On to `COc1ccc(-c2nc(C)c(-c3ccc(SCc4ccc(C(F)(F)F)cc4)nn3)s2)cc1`, for which the max activity is 8.72% [at 2.6 µM] (inactive). The result for `CCCCC(=O)N1CCC2(CC1)Nc1cc(OC)ccc1-n1cccc12` reads 14.1% [at 2.6 µM] (inactive); that for `Cc1ccc(-c2nc(CN3CCN(C(=O)Nc4ccccc4Cl)CC3)c(C)o2)cc1`, 16.4% [at 2.6 µM] (inactive); that for `O=C(CC1N=C2c3ccccc3N=C(SCc3cccc(Cl)c3)N2C1=O)NCc1ccc2c(c1)OCO2` (configuration not stated), 19.4% [at 10 µM] (inactive). Regarding `CCOC(=O)CSC1=Nc2ccccc2C2=NC(CC(=O)NCCc3ccccc3)C(=O)N12` (configuration not stated), the max activity is 64.6% (inactive). Consider `O=C(CC1N=C2c3ccccc3N=C(SCc3cccc(Cl)c3)N2C1=O)NCc1ccc(F)cc1` (configuration not stated), for which the max activity is 30.2% (inactive). Turning to `O=C(CC1N=C2c3ccccc3N=C(SCc3ccccc3Cl)N2C1=O)NCc1ccccc1` (configuration not stated), the max activity was 12.8% [at 2.6 µM] (inactive). Under `O=C(CC1N=C2c3ccccc3N=C(SCc3ccccc3Cl)N2C1=O)NCc1ccc(F)cc1` (configuration not stated) stands -7.22% [at 0.16 µM] (inactive). `O=C(CC1N=C2c3ccccc3N=C(SCc3ccc(Cl)cc3)N2C1=O)NCc1ccc(F)cc1` (configuration not stated): the max activity was 15% (inactive). As to `COc1ccccc1-c1nc(Cn2nnc(-c3nc(-c4ccc(Cl)cc4)no3)c2C)c(C)o1`, the max activity is 9.29% (inactive).
